# Test results as given in PubChem BioAssay (NCATS).
# Inconclusive results are not listed. Calls of active or inactive are those of the source. Calls follow the shape of the dose curve; as a rule, active = well fitted curve in either direction with a large enough effect (not every such curve was filed as active); inconclusive = small, poorly fitted or top-dose-only effect, or another doubt; inactive = flat fitted curve, though single readings scatter.
# Test: Stat Signaling Pathway (AID 446)
# Details: ME-180 (cervical carcinoma) SIE beta-lactamase reporter, IL-6 stimulated, 5 h; at 7.69 µM (top of the series) unless noted
# Method: NCGC Assay Overview: The IL-6/STAT signaling pathway was assayed in ME-180 cervical carcinoma cells by a beta-lactamase reporter gene controlled by a STAT Inducible Element (SIE). This reporter is induced by IL-6 at 40 pM AC50 and inhibited by the pan JAK inhibitor, 2-(1,1-Dimethylethyl)-9-fluoro-3,6-dihydro-7H-benz[h]-imidaz[4,5-f]isoquinolin-7-one, at approximately 10 nM AC50. Plated cells were incubated overnight and on the following day, stimulated with 40 pM IL-6 for 5 hrs. The assay was screened at the AC50 of IL-6 activation to identify both inhibitors and activators of IL-6/STAT signaling.
# NCGC Assay Protocol Summary: Cells were trypsinized, washed in assay medium (AM, OPTI MEM with 0.5% fetal bovine serum, 0.1 mM nonessential amino acids, 1 mM sodium pyruvate, 10mM HEPES pH 7.3, 100U/ml penicillin, and 100 ug/ml streptomycin) and suspended at 6 x 10e5/ml in AM. Approximately […] cells in 5 uL/well was dispensed into 1536 well plates and the cells were incubated overnight at 37 C. 23 nL of compound were delivered by a pin tool and 1 uL of IL-6 (40 pM final concentration in AM) was added. After centrifugation at 1000 rpm for less than a minute, plates were incubated at 37C for 5 hrs. One uL of detector mix (LiveBLAzerTM, Invitrogen) was added, the plates incubated at room temperature for 2.5 hrs, and fluorescence intensity at 460 and 530 nm emission was measured at 405 nm excitation by an Envision (Perkin Elmer) or Safire II (Tecan). Data were normalized by GeneData to the controls for AC90 stimulation (300 pM IL-6) and to AC90 inhibition (125 nM Jak inhibitor, 40 pM IL-6 in AM).
# % is scaled to controls: 0 for no effect and ±100 for the full control effect.
row,Structure (SMILES),"activity, negative = inhibition"
1,O=S(=O)(O)c1ccc(-c2nnc(-c3ccccn3)nc2-c2ccc(S(=O)(=O)O)o2)o1,2.53% (inactive)
2,Cn1c(N)nc2c(nc(OCc3ccccc3)n2[C@@H]2O[C@H](CO)[C@@H](O)[C@@H]2O)c1=O,-1.71% (inactive)
3,CC(C)CCC[C@@H](C)[C@@H]1CC[C@@H]2[C@H]3CC[C@H]4C[C@@H](N)CC[C@@]4(C)[C@@H]3CC[C@]21C,11.5% (inactive)
4,Cc1cc(C2(c3cc(C)c(O)c(C(=O)O)c3)OS(=O)(=O)c3ccccc32)cc(C(=O)O)c1O,2.58% (inactive)
5,Nc1nc(SC/C=C\c2ccccc2)c2[nH]cnc2n1,1.2% (inactive)
6,Cc1cc(Cl)ccc1OCC(=O)Oc1c(Cl)c(Cl)c(Cl)c(Cl)c1Cl,-0.45% (inactive)
7,O=C(O)CN1C(=O)O[C@@H](c2ccccc2)C1=O,-12.2% (inactive)
8,COc1ccc(Oc2ncc3nc(-c4ccccc4)c(=O)n(CCC#N)c3n2)cc1,-6.05% (inactive)
9,CC(C)=C[C@H]1[C@@H](COC(=O)c2ccccc2Cl)C1(C)C,-1.06% (inactive)
10,NC(N)=NC(N)=Nc1ccccc1 (tested in a mixture with another compound),1.58% (inactive)
11,Nc1ccc(S(=O)(=O)NCc2nccs2)cc1,-1.21% (inactive)
12,COc1cc(N=C(N)N=C(N)N)c2ncccc2c1,-1.33% (inactive)
13,Cc1ccc(C)c(/C(=N\N=C(N)N)C2CC2)c1,4.46% (inactive)
14,CN1CCc2[nH]nc(-c3n[nH]c4c3CN(C)CC4)c2C1,2.92% (inactive)
15,CN(C)c1ccc(C(=C2C=CC(=[N+](C)C)C=C2)c2c(O)c(S(=O)(=O)O)cc3cc(S(=O)(=O)O)ccc23)cc1,4.39% (inactive)
16,N[C@@H](CSC1(c2ccc(Cl)cc2)c2ccccc2-c2ccccc21)C(=O)O,-2.38% (inactive)
17,Oc1cc(CN2COc3ccccc32)c(O)cc1CNC1CCCCC1,0.916% (inactive)
18,C[C@@]12CCC(=O)C=C1CC[C@H]1[C@@H]2[C@@H](O)C[C@]2(C)[C@@H]1CC[C@@]2(O)C(=O)CO,4.86% (inactive)
19,Cc1cc(C)c2nc3c(c([C@H](O)[C@@H]4CCCCN4)c2c1)CC/C3=C/c1ccc(Cl)cc1,1.11% (inactive)
20,O=S(=O)(O)c1ccc(O)c2ncccc12.O=S(=O)(O)c1ccc(O)c2ncccc12.[Zn],7.8% (inactive)

row,Structure (SMILES),"activity, negative = inhibition"
1,CC(C)(C)C1CCC2(CC1)CCN(CCCN1CCOCC1)CC2,-3.69% (inactive)
2,N.N.N.N.N.N.N.N.N.N.N.N.N.N.O.O.[Ru].[Ru].[Ru],-27% [at 38 µM] (inactive)
3,CC(=O)O[C@]1(C)N=NC2(CCCCC2)O1,16.1% (inactive)
4,O=c1c[n+](CC[n+]2cc(=O)o[nH]2)[nH]o1,4.21% (inactive)
5,CCC(=O)[C@@H](c1ccccc1)c1ccccn1,0.735% (inactive)
6,OC(Cc1ccccc1)(Cc1ccccc1)c1ccccc1,11% (inactive)
7,O=C(NNS(=O)(=O)c1ccccc1)c1cccnc1,2.24% (inactive)
8,CC(=O)CSCc1ccccn1,-2.34% (inactive)
9,CCCCN(c1ccccc1)c1ncnc2c1cnn2C,5.06% (inactive)
10,Nc1ccn([C@H]2O[C@@H](COP(=O)(O)O)[C@@H](O)[C@H]2O)c(=O)n1,4.03% (inactive)
11,COc1ccc(-c2csc3c2[N+]2=CCC=C2C3=O)cc1,-14.9% (inactive)
12,O[C@@H](c1cc(-c2ccccc2)nc2c1ccc1ccccc12)[C@@H]1CCCCN1,9.42% (inactive)
13,O=C(O)[C@@H](O)[C@@H](O)[C@H](O)[C@H](O)CO,-3.53% (inactive)
14,Cc1c2cccc(Sc3ccccc3)c2c2c3c(cccc13)[S+](c1ccccc1)C2 (stereo not given),2.31% (inactive)
15,CC1=NN(c2ccc(S(=O)(=O)O)cc2)C(=O)/C1=C\c1ccc(Cl)cc1,-1.78% (inactive)
16,O=C(O)C(=Cc1ccc(-c2ccccc2)cc1)C(=O)O,-12.1% (inactive)
17,O=C(O)c1cccc(SSc2cccc(C(=O)O)c2)c1,-14.5% (inactive)
18,CC[C@@H](CS(=O)(=O)O)[N+](=O)[O-],10.6% (inactive)
19,C[C@@H](C(=O)O)c1ccc(C[C@@H]2CCCC2=O)cc1,8.58% [at 38 µM] (inactive)
20,COc1ccc(Oc2ncc3nc(C)c(=O)n(-c4ccc(OC)cc4)c3n2)cc1,-16.4% (inactive)
